What all share (experiment): NCI-60 one-dose screen, 48 h (100 = growth as untreated, 0 = no growth, -100 = all killed)
Conditions in all cases: 10 µM unless noted

Assay [1] has as its system SR leukemia.
Assay [2] concerns RPMI-8226 leukemia.
The subject of assay [3] is OVCAR-8 ovarian.
The subject of assay [4] is OVCAR-5 ovarian.
Assay [5] concerns OVCAR-4 ovarian.
Assay [6] deals with SK-OV-3 ovarian.
Assay [7] deals with IGROV1 ovarian.
In assay [8] the test system is OVCAR-3 ovarian.
Assay [9] relates to NCI/ADR-RES ovarian.

This is part of a sample that, as a whole, favours compounds with a hit. Of some 83,000 tested, about 20% had one in any assay.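 Method: cells in 96-well plates; compound added at one concentration; 48 h incubation; percent growth measured; values under 10 scored active.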 Unmarked numbers belong to inactive results. Calls of active or inactive are those of the source.

With `COc1cc2c(Nc3ccc(Br)cc3F)ncnc2cc1OCC1CCN(C)CC1`, the growth is -6.08% (active) in [1]; 26.8% in [2]; 27.6% in assay [3]; 34.8% in [4]; 36.4% in assay [5]; -5.59% (active) in assay [6]. Moreover, the growth in [7] is -21.9% (active); in assay [8], 42.4%; in assay [9], 30.3%.

`CCN1CCN(Cc2ccc(-c3cc4c(N[C@H](C)c5ccccc5)ncnc4[nH]3)cc2)CC1`: the growth in assay [1] is 21.2%; in [2] it was 55.9%; in assay [3] it was 35.6%; in assay [4], 8.61% (active); in assay [5], 76.2%; in assay [6], -7.56% (active). Moreover, the growth was -1.26% (active) in [7], 56.8% in assay [8] and 46.7% in assay [9].

Take `Cc1cccc(Cl)c1NC(=O)c1cnc(Nc2cc(N3CCOCC3)cc(N3CCOCC3)c2)s1`: the growth in assay [1] is 15.7%; in assay [2], 89.8%; in assay [3], -36.2% (active); in assay [4] it was 23.3%; in [5], 60.4%; in [6] it was -38.7% (active). For the same molecule, the results for the growth in assay [7], in assay [8] and in [9] were -51.7% (active), 19.7% and 23.6%, respectively.

For `Nc1nc(N)c2nc(-c3cccc(O)c3)c(-c3cccc(O)c3)nc2n1`, the growth in [1] was 82%; in [2], 83.5%; in [3] it was 77.2%; in assay [4], 78.1%; in [5], 93.8%; in assay [6], 52.8%. The results for the growth in [7], in assay [8] and in assay [9] were 42.1%, 57.4% and 89.5%, respectively.

Consider `Cc1nc(Nc2n[nH]c3c2CN(C(=O)N[C@H](CN(C)C)c2ccccc2)C3(C)C)c2sccc2n1`, for which the growth in assay [1] is -12.1% (active); in assay [2], -35.2% (active); in assay [3], -26.3% (active); in assay [4] it was -2.55% (active); in assay [5], -12% (active); in assay [6], -26.8% (active). Besides, the growth in assay [7] is -17.9% (active); in assay [8], 8.31% (active); in assay [9], 40.3%.

Turning to `CN(C)C/C=C/C(=O)Nc1cc2c(Nc3ccc(F)c(Cl)c3)ncnc2cc1O[C@H]1CCOC1`, the growth is -15.8% (active) in assay [1]; -20.3% (active) in [2]; -2.55% (active) in [3]; 17% in assay [4]; 20.1% in assay [5]; -15.1% (active) in assay [6]. The growth in assay [7] was -27.1% (active); in [8], -14% (active); in assay [9], 5.68% (active).

`Cn1ccnc1C(=O)/C=C/c1ccc(CC(=O)Nc2ccc(S(F)(F)(F)(F)F)cc2)cc1`: the growth is 0.968% (active) in [1]; -18.8% (active) in assay [2]; -14.1% (active) in assay [3]; -38.1% (active) in assay [4]; 17.5% in [5]; 18.4% in assay [6]. Moreover, the growth was -17.5% (active) in [7], 6.7% (active) in assay [8] and 7.59% (active) in assay [9].

As for `C/C=C/C=N/NC(=S)Nc1ccccc1`, the growth in assay [1] was 83.4%; in assay [2] it was 104%; in assay [3], 96.5%; in assay [4] it was 82.2%; in [5], 94.1%; in assay [6] it was 94.2%. In addition, the growth in assay [7] is 93.6%; in assay [8] it was 117%; in [9], 99%.

On to `NC[C@@](O)(c1ccc(Cl)cc1)c1ccc(-c2cn[nH]c2)cc1`, for which the growth in assay [1] was 0.545% (active); in [2] it was 19.1%; in [3], 29.1%; in assay [4] it was 18.8%; in assay [5], 16.9%; in assay [6], 20%. For the same molecule, the values for the growth in [7], in assay [8] and in assay [9] were -18% (active), 52.4% and 40.9%, respectively.

As for `CN1CCC(COc2cnc(-c3cccc(Cn4nc(-c5cccc(C#N)c5)ccc4=O)c3)nc2)CC1`, the growth in [1] was -9.84% (active); in assay [2], 50.8%; in [3] it was 59.9%; in assay [4], 78.9%; in assay [5], 75.4%; in [6], 70.3%. Besides, the growth in assay [7] was 73.3%; in assay [8], 81.7%; in assay [9] it was 82.2%.

As for `CC[C@@H]1C(=O)N(C)c2cnc(Nc3ccc(C(=O)NC4CCN(C)CC4)cc3OC)nc2N1C1CCCC1`, the growth was -20.7% (active) in [1]; -40.6% (active) in [2]; 21.4% in [3]; 17.3% in [4]; 35.3% in assay [5]; -64.3% (active) in assay [6]. The growth was -0.189% (active) in assay [7], 13.1% in [8] and 24% in assay [9].

For `C[C@]12O[C@H](C[C@]1(O)CO)n1c3ccccc3c3c4c(c5c6ccccc6n2c5c31)CNC4=O`, the growth in assay [1] was -14.4% (active); in [2], -41.3% (active); in [3], -32.5% (active); in assay [4], 4.92% (active); in assay [5], -23% (active); in assay [6], -46.3% (active). For the same molecule, the figures for the growth in [7], in [8] and in [9] were -26.3% (active), 0.931% (active) and -38.1% (active), respectively.

As to `CCN(CCO)CCCOc1ccc2c(Nc3cc(CC(=O)Nc4cccc(F)c4)[nH]n3)ncnc2c1`, the growth in [1] is 12.3%; in assay [2], 72.5%; in assay [3], 49.8%; in assay [4] it was 20.7%; in [5], 48.4%; in [6], 68.3%. Also, the growth is 16.4% in [7], 44.4% in assay [8] and 70.7% in assay [9].

Take `Cn1ccnc1C(=O)/C=C/c1ccc(CC(=O)Nc2ccc(C(F)(F)F)cc2)cc1`: the growth in [1] was 1.17% (active); in assay [2], 3.07% (active); in assay [3] it was -25.8% (active); in assay [4], 22.9%; in assay [5], 43.1%; in assay [6], 53.5%. The growth in assay [7] was 9.94% (active); in [8] it was 9.48% (active); in [9], 6.64% (active).

For the molecule `c1cc(OCCN2CCCCC2)cc(-c2n[nH]c3ccc(-c4ncn[nH]4)cc23)c1`, the growth in assay [1] was 7.19% (active); in [2], 58.4%; in assay [3] it was 72.2%; in [4] it was 56.5%; in assay [5], 62.7%; in assay [6], 31.8%. Moreover, the growth in assay [7] was 30.9%; in assay [8] it was 69%; in assay [9] it was 89.7%.
